Measurements reported in the supplement of paper PMC6555819.

Experiments:
Experiment in all cases: PBM binding z-score (relative to random genomic background probes); higher = stronger binding; sequences stand for … in GC…GCGATTGACAGCGTAGAATGAAGG
[1] = tested on: PPARg:RXRa DBDmut IVT, anti-RXR (DBD mutation: RXRa K156A/R161A, NR concentration 270 nM, RXRa partner concentration 90 nM)
In short: (§1)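 Scanned fluorescence from custom Agilent 4×180K protein-binding microarrays was regression-normalized. Binding z-scores use random background probes as reference. Ligand-free nuclear receptor dimers were incubated on the arrays for 1 h and detected with antibodies against each partner (one per run).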

[2] = tested on: PPARg:RXRa IVT, anti-PPARg (NR concentration 270 nM, RXRa partner concentration 90 nM)
In short: as §1

[3] = tested on: PPARg DBDmut:RXRa IVT, anti-PPARg (DBD mutation: PPARg1 K132A/R137A, NR concentration 270 nM, RXRa partner concentration 90 nM)
In short: as §1

[4] = tested on: PPARg DBDmut IVT, anti-PPARg (DBD mutation: PPARg1 K132A/R137A, NR concentration 270 nM)
In short: as §1

[5] = tested on: PPARg homodimer (NR concentration 180 nM)
In short: as §1

[6] = tested on: PXR homodimer (NR concentration 270 nM)
In short: as §1

[7] = tested on: RARa:RXR (NR concentration 270 nM, RXRa partner concentration 90 nM)
In short: as §1

[8] = tested on: RARa homodimer (NR concentration 270 nM)
In short: as §1

[9] = tested on: RARb:RXRa (NR concentration 270 nM, RXRa partner concentration 90 nM)
In short: as §1

Row | Sequence | PBM binding z-score [1] | PBM binding z-score [2] | PBM binding z-score [3] | PBM binding z-score [4] | PBM binding z-score [5] | PBM binding z-score [6] | PBM binding z-score [7] | PBM binding z-score [8] | PBM binding z-score [9]
1 | ATATGTAGGTTACATCCGAGTCATTCAGGCTATG | 6.76 | 7.07 | 4.51 | 3.39 | 0.982 | 0.05 | 0.757 | 0.574 | 0.973
2 | GGAACGAGGGCATTCGAGTTGATAGCATGGCGAT | 2.91 | 2.18 | -0.045 | 0.402 | -0.267 | 1.45 | 0.423 | -0.292 | 1.73
3 | CCTACTGGGCCAAAAAGGCCATTGATGCCGATAA | 2.77 | 2.4 | 0.199 | -0.751 | 0.287 | -0.211 | -0.0899 | -0.317 | 0.816
4 | CGTCTAAGTTCAAGGTAACGTAACAGAAAGCAGC | 0.796 | 1.09 | 0.251 | 0.258 | 1.64 | 2.9 | 2.09 | 0.625 | 3.79
5 | CGTCCAAGGTCAAAGGTCACTGAAGAGATGACGG | 4.24 | 6.37 | 2.37 | 1.21 | 2.49 | 2.15 | 9 | 3.47 | 5.96
6 | AGTCAAAGTTCTTCTAGGTAACGTAAGATATGCT | 0.515 | 1.89 | 0.999 | 1.12 | 0.188 | 0.42 | 0.106 | 0.636 | 0.948
7 | GATACAAGGTCAGCTAGAGGCCAGAGTATGGAAA | 2.56 | 3.25 | 0.75 | 0.155 | 3.37 | 0.19 | 4.64 | 1.06 | 5.05
8 | CCTACTGGGCCAAAGGTCTTTGATTCCAATGCTC | 5.05 | 5.18 | 0.12 | -0.165 | 0.366 | -0.504 | 0.354 | -0.497 | 0.448
9 | GCTTACGGGTGAAAGGTTATAGCATGAATAGAAT | 3.24 | 4.67 | 0.644 | 0.4 | 1.72 | 0.0936 | 4.93 | 0.6 | 2.14
10 | AATACAGGGTCACTGGGCCAGAGTAGGTACGAAT | 4.06 | 5.96 | 1.16 | 2.2 | 3.2 | 0.0493 | 4.88 | 1.05 | 4.3
11 | GATACAGGGTCAGCTTGAGGCCAGAGTATGGAAA | 1.23 | 2 | -0.407 | -0.636 | 1.71 | -0.346 | 3.44 | -0.0727 | 3.72
12 | ATATGTAGGTTAGCTGGCGTCATTCAGACTAGGC | 6.56 | 5.58 | 1.28 | 0.35 | 0.334 | -0.283 | 0.227 | 0.262 | 0.462
13 | TCTCGGAGGACACGAAAGGTGAGAGCTCGACATC | 1.27 | 0.956 | -0.191 | -0.811 | 0.673 | -0.496 | 1.05 | -0.329 | 2.26
